# Compounds with a hit are over-represented: about 2.1% of the library has one in this group of screens.
# Shn3 inh set2: reduces Shn3 3'UTR luciferase signal in osteoblasts. AID 588674. 360,000 compounds, 0.52% hits. inhibition, % at 12.5 µM. Clone20 osteoblast Shn3 3'UTR firefly luciferase, 24 h;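 active = mean inhibition of at least 75% with every replicate also reaching 75%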;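 note: 0% = median of neutral control wells and 100% = pilot-screen positive control compound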
# aSyn 5UTR inh: 5' untranslated region of α-synuclein, MLPCN primary screen; AID 1813; inhibition, % (tested at 7.5 µM); 300,000 compounds, 0.82% hits; alpha-synuclein 5'UTR reporter, inhibitor activity; in the data active = inhibition above about 60%;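 note: H4 neuroglioblastoma cells stably carrying SNCA 5'UTR luciferase fusion; 0% = DMSO wells and 100% = positive control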
# TRPM1 prom inh: inhibitors of MITF-driven TRPM1 promoter in melanoma cells. SK-MEL-5 TRPM1 promoter luciferase, 24 h. inhibition, % at 12.5 µM. 330,000 compounds, 0.83% hits;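 active = mean inhibition across replicates of 60% or more, whatever share of single replicates reaches that level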
# PAX8 inh HTS: lowers PAX8-driven luciferase in RMG-I cells; RMG-I TPO-luciferase reporter, SteadyGlo, 24 h; inhibition, % at 12.6 µM; 360,000 compounds, 1.2% hits;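 active = mean replicate inhibition at least 60% with every replicate also reaching 60%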;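 note: luciferase light reporting Pax8 driven TPO promoter activity; plate controls were median of neutral control wells for no effect and mitoxantrone controls for full effect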
# LMP1 NFkB inh: Epstein-Barr LMP1 NF-kappaB reporter inhibition. LMP1-induced NF-kappaB luciferase reporter cells, luminescence. inhibition, % at 12.5 µM. 350,000 compounds, 0.69% hits. AID 504558; in the data active = inhibition above about 41%;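 note: 0% = neutral control wells and 100% = reference inhibitor control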
# * hit, by the source's call; ? = inconclusive; · = no result shown; ! = not active in a repeat.
SMILES,Shn3 inh set2,aSyn 5UTR inh,TRPM1 prom inh,PAX8 inh HTS,LMP1 NFkB inh
O=C(N/N=C/c1ccc(OC(=O)c2cccc(Br)c2)cc1)c1cccnc1,0,8,-9,-7,-1
CCCNC(=O)NS(=O)(=O)c1ccc(Cl)cc1,-11,-22,-2,-9,58*
CCOc1cc(/C=C2\CN(CC)C/C(=C\c3ccc(O)c(OCC)c3)C2=O)ccc1O,97*,102*,93*,13,-111
COc1ccc(-c2cccc(NC(=O)c3ccco3)c2)nn1,7,4,0,-12,4
CCCCCc1ccc(OCCC[n+]2ccccc2)c(CCCCC)c1,?,3,105*,96*,25
O=C(O)/C=C/c1ccc(S(=O)(=O)Nc2ccc(OCc3ccccc3)cc2)cc1,-10,-1,1,-13,-4
C[C@H]1CN([C@@H](C)CO)C(=O)c2cccc(NC(=O)Nc3ccc(F)cc3)c2O[C@H]1CN(C)S(=O)(=O)c1cccs1,·,·,·,2,·
CCN(CC)CCCN=C1N[C@@H](c2cccc(F)c2)C(C(=O)OC)=C(C)N1Cc1ccccc1,-7,·,94*,17,-23
Cc1cc(-n2c(SCC(=O)Nc3ccc(Br)cc3)nc3n[nH]c(C)c3c2=N)ccc1Cl,54,20,14,16,-9
CC(=O)Nc1ccccc1NC(=O)C/C(C)=N/NC(=O)c1ccncc1,-18,6,1,8,-1
C=C1C(=O)OC2C1CCC(C)=C1C(=O)C3OC3(C)C12 (stereo not drawn),98*,·,105*,·,25
Cc1c(/N=C(\[O-])Nc2ccc(Br)cc2)sn[n+]1C,-28,89*,·,-42,·
O=C(Cc1ccc(Cl)cc1)NCC(=O)N1CCCCC1,-2,5,-2,0,45*
CCc1ccc2nc(SCC(=O)N3CC(=O)Nc4ccccc43)c(C#N)cc2c1,9,-1,8,-20,-3
C[C@@H]1CCCCO[C@H](CN(C)C(=O)Nc2cccc3ccccc23)[C@H](C)CN([C@@H](C)CO)C(=O)c2cc(N(C)C)ccc2O1,·,·,·,71*,·
Nc1nc2n[nH]nc2c(=O)[nH]1,25,30,65*,·,-16
CCOc1ccc(C(=O)Nc2cc(C)ccn2)cc1,11,65*,33,24,53*
Clc1ccc(CSc2nc3ccncc3[nH]2)cc1,-47,12,-25,-19,22
COc1ccc(-c2cn3cc(C(=O)NN)ccc3n2)cc1,-83,-92,-40,-87,-6
C[C@@H]1CCCCO[C@@H](CN(C)Cc2ccc(Cl)c(Cl)c2)[C@@H](C)CN([C@@H](C)CO)C(=O)c2cc(NS(=O)(=O)c3ccc(F)cc3)ccc2O1,·,·,·,-3,·
CC(C)c1ccccc1NC(=O)Nc1nc(C(N)Cc2ccc(C(F)(F)F)cc2)cs1 (stereo not drawn),98*,·,·,21,·
COc1ccc(-c2nc(C(N)=O)c3[nH]c(=O)n(-c4cccc(Cl)c4)c3n2)cc1OC,1,17,2,·,-20
CN1c2ccc(-c3ccccc3F)cc2[C@@H]2[C@@H](CCN2S(=O)(=O)c2ccccc2F)[C@@H]1CO,·,·,·,-11,·
CCC(=O)Nc1nc2ccccc2n1Cc1ccc(Cl)cc1,17,72*,-4,28,16
O=C1CN(Cc2ccc(F)cc2)C[C@@H]2[C@@H](c3ccc(Br)cc3)[C@H](CO)N12,·,·,·,1,·
SMILES,Shn3 inh set2,aSyn 5UTR inh,TRPM1 prom inh,PAX8 inh HTS,LMP1 NFkB inh
O=C(C=C1SCCS1)/C=C/c1ccco1,-11,1,-10,·,86*
C=C(C)COc1ccc(-c2[nH]ncc2-c2ccc(Br)cc2)c(O)c1,30,91*,25,32,2
CC(=O)NC(c1ccco1)c1ccc2cccnc2c1O (stereo not drawn),74,77*,52,·,25
Cn1c(CCN2CCCCC2)nc2cc(NC(=O)COc3ccc(Cl)cc3)ccc21,-20,0,-25,37,29
Nc1ncnc(N)c1NC(=O)c1ccc(OCc2ccccc2)cc1,-9,·,·,6,3
C[C@@H]1CN([C@@H](C)CO)C(=O)Cc2cc(NC(=O)Cn3cnnn3)ccc2O[C@H]1CN(C)C(=O)Nc1ccc2c(c1)OCO2,·,·,·,-3,·
CCc1cccc(NC(=O)C2CCCN2S(=O)(=O)c2cccc3cccnc23)c1 (stereo not drawn),18,10,8,20,10
COc1cc(/C=C2\CC/C(=C\c3cc(OC)c(O)c(OC)c3)C2=O)cc(OC)c1O,34,·,68*,88*,3
CSc1nc(N2CCN(c3ccccc3)CC2)cc(N2CCN(c3ccccc3)CC2)n1,-10,-55,-12,5,16
CCCCCCCCN1C(=O)[C@@H](CC(=O)N2CCC(c3ccccc3)CC2)C[C@@]2(C(=O)OC)C1=C[C@H](C(C)(C)C)O[C@@H]2C,·,·,·,-22,·
O=C(Oc1c(-c2ccccc2)oc2ccccc2c1=O)c1ccccc1,-9,-50,-28,·,0
COc1ccccc1OCC(=O)NNC(=O)C1CCN(c2ncnc3sc(C)c(C)c23)CC1,14,·,-3,-6,17
COc1ccccc1-n1cc([C@@H]2C[C@H]3CN(c4ccccc4)C(=O)[C@]34CCCN24)cn1,97*,-362,46,98*,60*
O=C(N/N=C/c1c[nH]c2ccccc12)C1COc2ccccc2O1 (stereo not drawn),-2,76*,29,24,-5
C[C@@H]1CN([C@H](C)CO)C(=O)Cc2cc(NC(=O)Nc3ccc(F)cc3)ccc2O[C@H]1CN(C)CC1CC1,·,·,·,-7,·
Cc1nn(-c2ccncc2)c2c1C(=O)CC(C)(C)C2Br (stereo not drawn),-8,·,-8,-2,0
Cn1nnnc1Sc1ncnc2scc(-c3ccc[nH]3)c12,71,·,84*,99*,-10
Cc1ccc(C2Cc3cc(O)c(O)cc3CN2)cc1 (stereo not drawn),21,89*,·,40,·
CCOC(=O)c1cc2c(=O)[nH]ccc2nc1C(F)(F)F,-9,18,-9,-8,4
C=CCn1c(C)cc(C2=NNC(=NC(C)(C)C)SC2)c1C,11,89*,79*,13,57*
